Reference: PubChem BioAssay (NCATS)
Results filed as inconclusive are left out. Activity calls are given as the source filed them. The call rests on the fitted dose curve; in most records, active means well fitted inhibition curve with a large enough effect; inconclusive means small, poorly fitted or top-dose-only effect; inactive means no such curve, though single readings can be large or run the other way.

Assay: Primary qHTS for small molecule stabilizers of the endoplasmic reticulum resident proteome: Secreted ER Calcium Modulated Protein (SERCaMP) assay (AID 1508630)
Details: SH-SY5Y GLuc-SERCaMP (Gaussia luciferase released on ER calcium loss) secretion, thapsigargin, luminescence; series mostly up to 38.4 µM; activity change, negative = inhibition: at the top concentration
Summary of the method: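 GLuc-SERCaMP-expressing SH-SY5Y cells, pretreated 16 h with compound, are challenged with thapsigargin to empty ER calcium stores; after 4 h, coelenterazine is added directly to the medium and luminescence is imaged.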
On the % scale 0 is the no-effect control and ±100 the full control effect.

Activity change, negative = inhibition, inactive:
Nc1ncnc2c1nc(Br)n2[C@@H]1O[C@H]2COP(=O)(O)O[C@@H]2[C@@H]1O 95.7%, NCC(O)COc1cccc2ccccc12 (centres undefined) -18.2%, NCCCC[C@@H](N)C(=O)O -23.2%, CC(C)C[C@H](NC(=O)[C@H](CCCCN)NC(=O)[C@H](CCCNC(=N)N)NC(=O)[C@H](C)NC(=O)[C@H](CO)NC(=O)[C@H](CCCCN)NC(=O)[C@H](CCCNC(=N)N)NC(=O)[C@H](C)NC(=O)CNC(=O)[C@@H](NC(=O)[C@H](Cc1ccccc1)NC(=O)CNC(=O)CNC(=O)[C@@H](N)Cc1ccccc1)[C@H](C)O)C(=O)N[C@@H](C)C(=O)N[C@@H](CC(N)=O)C(=O)N[C@@H](CCC(N)=O)C(=O)O 13.9% [at 3.88 µM], O=Nc1ccc(O)c2ncccc12 61.3%, CCCCCCOC(=O)C1(O)CC2OC1(C)n1c3ccccc3c3c4c(c5c6ccccc6n2c5c31)C(=O)NC4 (centres undefined) -23% [at 3.88 µM], N[C@H](CS)C(=O)O -4.06%, O=c1oc(-c2ccc(C(F)(F)F)cc2)nn1Cc1cc(Cl)ccc1O -9%, CCCCC/C=C\C/C=C\CCCCCCCC(=O)O[C@@H](CO)COC(=O)CCCCCCCCCCCCCCCCC 6.55% [at 3.88 µM], COc1ccc(C2CC(c3c(O)cc(C)oc3=O)=NCCS2)c(OC)c1 (centres undefined) 67.3%, CNC(=O)[C@H]1O[C@@H](n2cnc3c(N)ncnc32)[C@H](O)[C@@H]1O -32.2%, Cc1[nH]c(/C=C2/C(=O)Nc3ccc(S(=O)(=O)Cc4c(Cl)cccc4Cl)cc32)c(C)c1C(=O)N1CCCC1CN1CCCC1 (centres undefined) -24.3%, c1ccc2[nH]c(NCCCc3cnc[nH]3)nc2c1 -17.2%, C[C@@H](O)CNC(C)(C)CC(=O)N[C@@H]1CCc2ccccc2N(Cc2ccc(-c3ccccc3-c3nn[nH]n3)cc2)C1=O -37.9%, CCc1c2c(nc3ccc(OC(=O)N4CCC(N5CCCCC5)CC4)cc13)-c1cc3c(c(=O)n1C2)COC(=O)C3(O)CC (centres undefined) 102%, CO[C@H]1C[C@@H]2CC[C@@H](C)[C@@](O)(O2)C(=O)C(=O)N2CCCC[C@H]2C(=O)O[C@H](C(C)C[C@H]2CC[C@@H](O)[C@H](OC)C2)CC(=O)[C@H](C)/C=C(\C)[C@@H](O)[C@@H](OC)C(=O)[C@H](C)C[C@H](C)/C=C/C=C/C=C/1C (some centres undefined) 29% [at 21.6 µM], Oc1ccc(-c2c(-c3ccccc3)nn3c(C(F)(F)F)cc(C(F)(F)F)nc23)cc1 -17.2%, CCCCC[C@H](O)/C=C/[C@H]1C(=O)C=C[C@@H]1C/C=C\CCCC(=O)O -10.1% [at 3.88 µM], Cn1cnc2nc(NCCO)nc(NCc3ccccc3)c21 -14%, C[C@H](N)CCCP(=O)(O)O -22%, CCCCC/C=C\C/C=C\C/C=C\C/C=C\CCCC(=O)O[C@@H](CO)COCCCCCCCCCCCCCCCC -14% [at 3.88 µM], COCCCCCCCCCCCC(=O)O -27.3% [at 3.88 µM], Nc1ccnc2c1ncn2[C@@H]1O[C@H](CO)[C@@H](O)[C@H]1O -30.1%, OC[C@H]1O[C@@H](n2cnc3c(N[C@H]4C[C@H]5CC[C@@H]4C5)ncnc32)[C@H](O)[C@@H]1O 14.5%, CCCCCCCC/C=C\CCCCCCCC(=O)OCC(CO)OC(=O)CCCCCCC/C=C\CCCCCCCC (centres undefined) 17.1% [at 3.88 µM], N[C@H](C(=O)O)C1C(C(=O)O)C1C(=O)O (some centres undefined) 10.3%, O=P(O)(O)C(O)c1ccc2ccccc2c1 (centres undefined) -3.58%, O=c1ncccn1[C@@H]1O[C@H](CO)C(O)[C@@H]1O (some centres undefined) 23.1%, COc1c(O)cc2oc(-c3ccc(O)cc3)cc(=O)c2c1O -19.9%, CCCCCC(=O)/C=C/C=C\CCCCCCCC(=O)O -7.64% [at 0.478 µM], CN1C/C(=C/c2ccc(B(O)O)cc2)C(=O)/C(=C/c2ccc(B(O)O)cc2)C1 28.1%, CCCCC[C@H](O)/C=C/C=C\C=C\C=C\[C@@H](O)[C@@H](O)CCCC(=O)O 7.52% [at 0.478 µM], CCCCCCCCCCCCC(O)C(=O)O (centres undefined) 56.7% [at 3.88 µM], COc1ccc2[nH]cc(CCO)c2c1 8.66%, CCC(=O)NC1CCc2cccc(OC)c2C1 (centres undefined) 6.63%, COC(=O)CNC(=O)C(=O)OC -16.2% [at 3.88 µM], CCCCC[C@H](O)CC[C@H]1[C@H](O)CC(=O)[C@@H]1CCCCCCC(=O)O -15% [at 3.88 µM], O=C(O)CCc1cc(I)c(O)c(I)c1 -13.1%

Potency, inactive:
N#CC(C#N)=C(N)/C(C#N)=C/c1ccc2[nH]ccc2c1
